Laboratory results from the supplement of paper PMC13380429.
Unmarked numbers belong to inactive results.

Tested on: Vero E6 infected with SARS-CoV-2
Assay: inhibition of SARS-CoV-2 cytopathic effect; higher = more antiviral protection, active = above 15
Conditions: 1 nM; 48 h

Compound | inhibition of SARS-CoV-2 cytopathic effect [%]
COc1ccnc(C[S+]([O-])c2nc3cc(OC(F)F)ccc3[nH]2)c1OC (stereo not given) [pantoprazole] | -1.17
C=CC[C@]1(O)CC[C@H]2[C@@H]3CCC4=CCCC[C@@H]4[C@H]3CC[C@@]21C [allylestrenol] | -1.01
C[C@H](/C=C/[C@H](C)C(C)(C)O)[C@H]1CC[C@H]2/C(=C/C=C3C[C@@H](O)C[C@H](O)C3)CCC[C@]12C [paricalcitol] | 0.83
C/C(=N\Nc1nnc2c(n1)[nH]c1c(C)cccc12)c1ccccn1 | 0.125
COC(=O)[C@H](c1ccccc1Cl)N1CCc2sccc2C1 [clopidogrel] | 0.4
CC(=O)N[C@@H](CS)C(=O)O [acetylcysteine] | 1.87
COc1ccc(N2CCOCC2)c2sc(NC(=O)N3CCC(C)(O)CC3)nc12 [tozadenant] | 1.95
Cc1c(C)c2c(c(C)c1O)CC[C@@](C)(CCC[C@H](C)CCC[C@H](C)CCCC(C)C)O2 [vitamin-E] | 3.32
COc1ccn2ncc(-c3nc4[nH]nc(NC(=O)c5ccc(F)cc5)c4cc3F)c2c1 | 1.72
C[C@@H]1NC(=O)[C@@H]2CCCN2C(=O)[C@H](CC(N)=O)NC(=O)[C@@H]2CSSC[C@H](N)C(=O)N[C@H]3CSSC[C@H](NC1=O)C(=O)N[C@@H]([C@@H](C)O)C(=O)NCC(=O)N[C@H](C(=O)N[C@@H](Cc1ccc(O)cc1)C(=O)O)CSSC[C@H](NC(=O)[C@H](Cc1ccc(O)cc1)NC(=O)[C@H](CCC(=O)O)NC3=O)C(=O)N2 [linaclotide] | -2.9
O=C(c1c2ccccc2cc2ccccc12)N1CCC(N2CCC[C@@H](C(=O)N3CCOCC3)C2)CC1 | -1.36
CC(=O)NC[C@H]1CN(c2ccc(-c3ccc(CNCc4cnn[nH]4)cc3)c(F)c2)C(=O)O1 [radezolid] | -1.38
CCN(CC)CCCCNc1ncc2cc(-c3c(Cl)cccc3Cl)c(NC(=O)NC(C)(C)C)nc2n1 | -1.36
CC[C@H]1[C@@H](O)[C@@H]2[C@H](CC[C@]3(C)[C@@H]([C@H](C)CCOS(=O)(=O)O)CC[C@@H]23)[C@@]2(C)CC[C@@H](O)C[C@@H]12 | 0.86
NCc1c[nH]c(=S)n1[C@H]1CCc2c(F)cc(F)cc2C1 [nepicastat] | -0.64
CC(C)COC(=O)c1ccc(N)cc1 [isobutamben] | -0.32
Cc1coc2c1C(=O)C(=O)c1c-2ccc2c(C)cccc12 [tanshinone-I] | 1.07
CN[C@@H](C)C(=O)N[C@H](C(=O)N1CCC[C@H]1c1nc(C(=O)c2ccc(F)cc2)cs1)C1CCCCC1 | 1.96
Cc1cccc(C)c1NC(=O)CC12CCCN1CCC2 [pilsicainide] | 0.34
CC(=O)c1cc([N+](=O)[O-])c(Sc2ccc(F)cc2F)s1 | -0.55

Compound | inhibition of SARS-CoV-2 cytopathic effect [%]
CCOC(=S)SSC(=S)OCC [dixanthogen] | -1.96
COc1cc(N)c(Cl)cc1C(=O)OCCCN1CCCCC1 | 3.12
COc1ccc(CN(C(=O)[C@@H](N)Cc2c(C)cc(C(N)=O)cc2C)[C@@H](C)c2ncc(-c3ccccc3)[nH]2)cc1C(=O)O [eluxadoline] | 2.78
CCOc1cc(C(C)(C)C)ccc1C1=N[C@@](C)(c2ccc(Cl)cc2)[C@@](C)(c2ccc(Cl)cc2)N1C(=O)N1CCN(CCCS(C)(=O)=O)CC1 | -1.23
Cc1ccccc1-n1c(Cn2ncc3c(N)ncnc32)nc2cccc(C)c2c1=O | -1.01
Cc1cccc(Nc2ccncc2S(=O)(=O)NC(=O)NC(C)C)c1 [torasemide] | -0.3
CC(C)[C@H](CO)Nc1nc(Nc2cccc(Cl)c2)c2ncn(C(C)C)c2n1 [purvalanol-A] | -1.59
CCn1cc(C(=O)O)c(=O)c2cc(F)c(N3CCN(C)CC3)cc21 [pefloxacin] | 2.27
CCOC(=O)c1ncc2[nH]c3ccc(OCc4ccccc4)cc3c2c1COC | 2.48
CC(C[N+](C)(C)C)OC(N)=O (stereo not given) [bethanechol] | -5.4
COc1ccc(/C=C/C(=O)Nc2ccccc2C(=O)O)cc1OC [tranilast] | -0.23
c1ccc(-c2oc3ncnc(NC[C@@H]4CCCO4)c3c2-c2ccccc2)cc1 | 0.95
O=C(Nc1ccc([N+](=O)[O-])cc1O)Nc1ccccc1Br | 0.2
C[C@]1(COc2ccc(N3CCC(Oc4ccc(OC(F)(F)F)cc4)CC3)cc2)Cn2cc([N+](=O)[O-])nc2O1 [delamanid] | -0.82
CCc1c(-c2ccccc2)c(-c2ccccc2)nn1-c1ccccc1-c1cccc(OCC(=O)O)c1 | -2.24
Nc1ncc2c(n1)CC(c1ccco1)CC2=O (stereo not given) | 2.9
Nc1ncnc2c1c(-c1cnc3[nH]ccc3c1)nn2C1CCCC1 | -1.07
CCCCC/C=C\C/C=C\C/C=C\C/C=C\CCCC(=O)Nc1ccc(O)cc1 | -2.34
CCCC(C)NC(=O)c1ccc(Cl)c(Cl)c1 (stereo not given) | 1.38
CC(C)C[C@@H](N)C1(c2ccc(Cl)cc2)CCC1 | -0.06
